Source: the supplement of paper PMC10338343
± gives the standard deviation.

Test system: MILI (PIWIL2) piRISC loaded with L1MC piRNA (26 nt)
Assay: pre-steady-state target cleavage rate (min^-1); guide: L1MC piRNA 5'p-UAACUAAAUACUAUGCAAGCUGUAGG; MIWI and MILI are mouse PIWI proteins and EfPiwi is from a freshwater sponge; tags in brackets are library labels; higher = faster piRNA-guided slicing of the target
Procedure, shortened: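 Reactions were run for 0–8 or 0–960 min at 33 °C in HEPES–potassium acetate buffer, combining 1 nM active affinity-purified piRISC with one synthetic guide, […] transcribed, DNA-blocked target RNA library and, in some cases, 500 nM GTSF1 partner protein. Sequencing of uncleaved targets followed, with normalisation to depth and to weakly complementary targets. Three trials were pooled, k3 was capped at 0.0001 min^-1, and the pre-steady-state cleavage rate was taken from a burst-and-steady-state fit.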

[1] = auxiliary factor: 500 nM mouse GTSF1
[2] = auxiliary factor: none (no GTSF1)
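Further: 1 nM active piRISC with 0.1 nM target library at 33 °C single turnover.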

| Sequence | pre-steady-state target cleavage rate [1] | pre-steady-state target cleavage rate [2] |
| --- | --- | --- |
| UCCUGGAUGAGCUUGCAAACUAUUUAGUUA | 0.00935 ± 0.0025 | 0.00292 ± 0.0024 |
| UCCUGGAUCAGCUUGCUUAGUAUAUAGUUA | 0.234 ± 0.014 | 0.00803 ± 0.0031 |
| UCCUGGAUGUCCUUGUAUAGUAUUUAGUUA | 0.119 ± 0.018 | 0.0121 ± 0.0026 |
| UCCUGGUACAGCUUGGAUAGUAUUUUGUUA | 0.0944 ± 0.022 | 0.00486 ± 0.0048 |
| UCCUGGAACAGCUUGCUAUGUAUUUAGUUA | 0.0569 ± 0.017 | 0.00412 ± 0.0022 |
| UCCUGGUACAGCUAGCAUUGUAUUUAGUUA | 0.127 ± 0.017 | 0.00717 ± 0.0034 |
| UCCUGGAUGUCCUUGCAUAGUAUAUUAGUUA | 0.188 ± 0.034 | 0.00666 ± 0.0032 |
| UCCUGGAUGUCCUUGGAUAGUAAUUAGUUA | 0.411 ± 0.1 | 0.00325 ± 0.0027 |
| UCCUGGAUGUCCUUGCAUAGUACUUUAGUUA | 0.0282 ± 0.011 | 0.00534 ± 0.0022 |
| UCCUGGUACAGCUUGCAUAGAUAUUUAGUUA | 0.0243 ± 0.011 | 0.00568 ± 0.0026 |
| UCCUGGUACAGCCUGCAUAGUAUUUAGUUA | 0.186 ± 0.024 | 0.0143 ± 0.004 |
| UCCUGGAUGUCCUUGCAUAGUAUCUUAGUUA | 0.0833 ± 0.017 | 0.00566 ± 0.0029 |
